Broadly, the inhibition is the drop in the measured response relative to a control, in per cent.

Each structure is given as a SMILES string. Unmarked numbers belong to inactive results. This is one part of the list. Active and inactive are the calls of the source.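 How the source made its calls, unless noted: active means inhibition above a cutoff equal to the mean inhibition of all tested compounds plus 3 SD (cut at about 30% in these data); inactive means the rest.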

These results are taken from PubChem BioAssay.

Assay [1] concerns the target Bcl-2-like protein 1 (Homo sapiens) (UniProt Q07817). Description: Bcl-xL inhibitors blocking Bim BH3 binding, confirmation, counter-screen for MCL1 inhibitor project, biochemical, fluorescence polarization (AID 2166). Conditions: GST-Bcl-xL / FITC-Bim BH3 peptide FP binding; at 10.9 µM; hits give high values.
Assay [2] concerns the target Induced myeloid leukemia cell differentiation protein Mcl-1 (Homo sapiens) (UniProt Q07820). Description: inhibitors of MCL1 binding to BIM-BH3, confirmation, biochemical, fluorescence polarization, triplicate (AID 2168;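 active means inhibition above the average of all tested compounds plus 3 SD, cut at about 40% in these data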;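 further: 0% = DMSO wells and 100% = unlabeled Bim-BH3 control peptide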). Conditions: GST-MCL1 / FITC-Bim-BH3 fluorescence polarization; at 10.9 µM; hits give high values.
Assay [3] has as its target Lytic switch protein BZLF1 (Epstein-Barr virus (strain B95-8)) (UniProt P03206). Description: EBV Zta binding to ZRE DNA, inhibitors, confirmation, biochemical, fluorescence polarization, triplicate (AID 2361;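 active means mean inhibition across triplicate runs above the hit threshold derived for the original primary screen, cut at about 33% in these data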;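 further: 0% = Zta with DMSO and 100% = wells lacking Zta protein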). Conditions: at 11.1 µM, hits give high values. (Fluorescence polarisation rises when a labelled molecule tumbles more slowly, as on binding a larger partner.)
In assay [4] the test system is Epstein-Barr virus nuclear antigen 1 (EBNA-1), Human herpesvirus 4. Description: EBNA-1 DNA-binding inhibition, counter-screen for ZTA inhibitor project, biochemical, fluorescence polarization (AID 2362; call rule not given here). To be noted: at 14.8 µM, hits give high values. (A counterscreen serves to expose hits that act by an unwanted route or on another target.)
The target of assay [5] is Glutathione S-transferase omega-1 (Homo sapiens) (UniProt P78417). Description: GSTO1 inhibitor hit confirmation, counter-screen for RBBP9 inhibitor project, biochemical, fluorescence polarization, triplicate (AID 2176;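 active means inhibition above the primary screen's cutoff, its mean inhibition plus 3 SD, cut at about 35% in these data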;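 further: loss of polarization as inhibitors block binding of rhodamine sulfonate ester activity probe; 0% = GSTO1 with DMSO and 100% = wells lacking GSTO1 enzyme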). Conditions: recombinant GSTO1, probe fluorescence polarization; at 5.96 µM; hits give high values.
In assay [6] the target is Serine protease HTRA1 (Homo sapiens) (UniProt Q92743). Description: HTRA1 protease inhibitors, retest, confirmation, biochemical, fluorescence polarization (AID 540248;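 active means mean inhibition over three repeats above a set limit taken from the earlier primary screen, cut at about 37% in these data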;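 further: 0% = HTRA1 with DMSO and 100% = wells lacking HTRA1; inhibitors block probe binding so polarization drops and inhibition rises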). To be noted: recombinant HTRA1, FP-rhodamine activity-based probe, at 5.96 µM, hits give high values.
Assay [7] has as its target Nuclear receptor coactivator 3 (Homo sapiens) (UniProt Q9Y6Q9). Description: SRC3 coactivator transcriptional activity inhibitors, confirmation, cell-based, luminescence, quadruplicate (AID 588792;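 active means mean inhibition over 43.08%, the solvent-only control mean plus 3 SD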;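 further: 0% = DMSO treated cells and 100% = gossypol at 36 µM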). Conditions: HEK293 GAL4-SRC3 luciferase reporter, at 3.6 µM, hits give high values. (A reporter such as luciferase makes a cellular process visible.)
For assay [8], the system named is transactivating tegument protein VP16 (Human herpesvirus 1), Gal4-VP16 luciferase reporter. Description: VP16 transactivation inhibitors, counter-screen for SRC3 inhibitor project, cell-based, luminescence, high throughput (AID 588794; in the data active means inhibition above about 30%). Conditions: mammalian cells, VP16-driven luciferase reporter luminescence; at 3.6 µM; hits give high values.
Assay [9] has as its target Nuclear receptor coactivator 1 (Homo sapiens) (UniProt Q15788). Description: SRC1 coactivator transcriptional activity inhibitors, confirmation, cell-based, luminescence, quadruplicate (AID 588820;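 active means mean inhibition above 46.68%, the untreated control wells mean plus 3 SD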;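 further: 0% = DMSO wells and 100% = gossypol 36 µM treated wells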). Conditions: HEK293 GAL4-SRC1 luciferase reporter, at 3.6 µM, hits give high values.
A short description of assay [10]: VP16 transactivation inhibitors, counter-screen for SRC1 inhibitor project, cell-based, luminescence, high throughput (AID 588824; in the data active means inhibition above about 25%). Conditions: cell-based VP16 transactivation luciferase luminescence; at 3.6 µM; hits give high values.
Assay [11] has as its target (Lyso)-N-acylphosphatidylethanolamine lipase (Mus musculus) (UniProt Q8VD66). Description: ABHD4 inhibitors, retest, confirmation, biochemical, fluorescence polarization, mouse (AID 720658;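 active means mean inhibition across replicates above the hit cutoff set in the primary screen, cut at about 30% in these data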;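 further: 0% = wild-type ABHD4 with DMSO and 100% = catalytically dead S159A mutant with DMSO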). Conditions: purified mABHD4, FP-Rh probe fluorescence polarization; at 8.92 µM; hits give high values.
In assay [12] the target is Protein-arginine deiminase type-4 (Homo sapiens) (UniProt Q9UM07). Description: human PAD4 inhibitors, confirmation, biochemical, fluorescence polarization (AID 488796;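 active means mean inhibition across replicates above the hit cutoff set by the earlier primary screen, cut at about 15% in these data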;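 further: inhibitors block active-site labeling by the probe so polarization falls; 0% = PAD4 with probe and DMSO and 100% = probe without PAD4 enzyme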). Conditions: recombinant PAD4, RCA probe fluorescence polarization; at 6.36 µM; hits give high values.
Assay [13] in a line: compounds interfering with TAMRA-BSA probe, counter-screen for TCR-CD3 interaction inhibitor project, biochemical, fluorescence, TAMRA-labeled BSA (AID 652035; in the data active means inhibition above about 23%;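 further: 0% = buffer low control and 100% = reference high control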). Conditions: TAMRA-labeled BSA probe fluorescence counterscreen; at 9.4 µM; hits give high values.
Assay [14] concerns T-cell receptor (TCR)-CD3 interaction, human. Description: TCR-CD3 interaction inhibitors, retest, confirmation, biochemical, fluorescence, TAMRA-labeled TCR probe (AID 652036; in the data active means inhibition above about 19%). Conditions: TAMRA-labeled TCR probe fluorescence binding assay; at 9.4 µM; hits give high values.

Sequence of Glutathione S-transferase omega-1 (Homo sapiens) (P78417 whole entry, looked up): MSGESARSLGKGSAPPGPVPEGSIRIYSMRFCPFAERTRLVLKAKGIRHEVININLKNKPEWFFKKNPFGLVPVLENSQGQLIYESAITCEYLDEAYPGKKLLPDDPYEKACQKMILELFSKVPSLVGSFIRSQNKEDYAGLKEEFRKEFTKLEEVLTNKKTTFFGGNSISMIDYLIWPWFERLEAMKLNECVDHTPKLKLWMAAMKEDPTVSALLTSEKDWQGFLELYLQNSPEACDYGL
Sequence of Induced myeloid leukemia cell differentiation protein Mcl-1 (Homo sapiens) (Q07820 whole entry, looked up): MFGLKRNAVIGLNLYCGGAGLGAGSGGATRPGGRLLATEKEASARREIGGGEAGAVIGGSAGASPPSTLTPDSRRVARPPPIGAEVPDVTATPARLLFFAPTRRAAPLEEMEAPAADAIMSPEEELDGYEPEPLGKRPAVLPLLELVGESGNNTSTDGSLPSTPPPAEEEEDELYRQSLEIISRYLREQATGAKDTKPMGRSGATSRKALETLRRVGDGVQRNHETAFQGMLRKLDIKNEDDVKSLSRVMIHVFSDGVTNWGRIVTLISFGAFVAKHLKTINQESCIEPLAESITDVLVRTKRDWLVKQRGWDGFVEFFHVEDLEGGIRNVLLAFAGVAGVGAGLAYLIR
Sequence of Bcl-2-like protein 1 (Homo sapiens) (Q07817 whole entry, looked up): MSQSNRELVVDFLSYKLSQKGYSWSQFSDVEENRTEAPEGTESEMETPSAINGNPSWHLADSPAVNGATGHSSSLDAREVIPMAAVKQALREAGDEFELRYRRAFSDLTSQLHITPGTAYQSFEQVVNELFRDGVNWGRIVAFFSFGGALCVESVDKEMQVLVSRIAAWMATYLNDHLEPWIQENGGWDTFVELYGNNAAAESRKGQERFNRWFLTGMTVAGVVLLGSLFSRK
Sequence of (Lyso)-N-acylphosphatidylethanolamine lipase (Mus musculus) (Q8VD66 whole entry, looked up): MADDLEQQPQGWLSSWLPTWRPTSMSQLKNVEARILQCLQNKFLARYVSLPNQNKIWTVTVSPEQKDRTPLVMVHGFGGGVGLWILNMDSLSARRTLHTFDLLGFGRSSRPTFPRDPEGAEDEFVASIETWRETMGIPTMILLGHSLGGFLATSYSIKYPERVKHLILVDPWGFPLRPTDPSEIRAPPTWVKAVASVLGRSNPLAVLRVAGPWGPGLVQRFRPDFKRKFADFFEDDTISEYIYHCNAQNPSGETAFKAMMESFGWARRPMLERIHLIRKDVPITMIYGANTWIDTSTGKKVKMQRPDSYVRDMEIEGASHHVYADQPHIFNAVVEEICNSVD
Sequence of Nuclear receptor coactivator 3 (Homo sapiens) (Q9Y6Q9 whole entry, looked up, the tested form may be a part): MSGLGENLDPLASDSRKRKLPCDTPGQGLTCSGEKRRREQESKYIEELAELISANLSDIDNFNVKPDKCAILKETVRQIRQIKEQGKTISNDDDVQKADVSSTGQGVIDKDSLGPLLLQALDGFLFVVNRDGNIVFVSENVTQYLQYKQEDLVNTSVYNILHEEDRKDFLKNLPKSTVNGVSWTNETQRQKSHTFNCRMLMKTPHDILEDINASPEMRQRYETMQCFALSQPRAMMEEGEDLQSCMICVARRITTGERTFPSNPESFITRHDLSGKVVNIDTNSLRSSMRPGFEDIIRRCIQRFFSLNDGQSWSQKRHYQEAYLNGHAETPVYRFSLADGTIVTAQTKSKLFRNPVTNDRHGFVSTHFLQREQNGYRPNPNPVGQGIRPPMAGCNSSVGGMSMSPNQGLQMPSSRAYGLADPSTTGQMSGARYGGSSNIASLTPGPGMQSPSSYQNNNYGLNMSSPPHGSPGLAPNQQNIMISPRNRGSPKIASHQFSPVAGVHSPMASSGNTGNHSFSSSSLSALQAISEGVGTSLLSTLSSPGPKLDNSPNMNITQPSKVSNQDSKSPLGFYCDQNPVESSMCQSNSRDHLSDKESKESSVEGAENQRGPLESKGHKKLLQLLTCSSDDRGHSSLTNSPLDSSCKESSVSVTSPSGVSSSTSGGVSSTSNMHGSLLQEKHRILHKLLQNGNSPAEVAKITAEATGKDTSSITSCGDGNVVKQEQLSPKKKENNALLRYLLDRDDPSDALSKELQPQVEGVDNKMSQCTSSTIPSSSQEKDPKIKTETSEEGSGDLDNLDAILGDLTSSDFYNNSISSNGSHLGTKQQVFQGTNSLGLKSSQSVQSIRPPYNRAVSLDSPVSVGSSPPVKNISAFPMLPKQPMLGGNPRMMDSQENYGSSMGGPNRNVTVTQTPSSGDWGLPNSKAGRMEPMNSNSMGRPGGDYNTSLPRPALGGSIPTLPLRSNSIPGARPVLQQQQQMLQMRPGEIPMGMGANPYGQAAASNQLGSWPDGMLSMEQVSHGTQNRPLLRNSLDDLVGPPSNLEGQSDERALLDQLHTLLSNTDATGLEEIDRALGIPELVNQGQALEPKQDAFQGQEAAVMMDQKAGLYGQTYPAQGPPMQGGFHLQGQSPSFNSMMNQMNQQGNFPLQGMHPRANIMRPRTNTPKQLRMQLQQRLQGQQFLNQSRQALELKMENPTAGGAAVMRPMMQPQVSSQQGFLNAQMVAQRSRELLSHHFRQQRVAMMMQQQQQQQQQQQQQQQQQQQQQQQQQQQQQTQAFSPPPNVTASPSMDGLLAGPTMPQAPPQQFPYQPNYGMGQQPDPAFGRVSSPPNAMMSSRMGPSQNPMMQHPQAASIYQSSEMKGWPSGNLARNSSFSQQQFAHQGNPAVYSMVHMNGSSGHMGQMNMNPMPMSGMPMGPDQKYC
Sequence of Nuclear receptor coactivator 1 (Homo sapiens) (Q15788 whole entry, looked up, the tested form may be a part): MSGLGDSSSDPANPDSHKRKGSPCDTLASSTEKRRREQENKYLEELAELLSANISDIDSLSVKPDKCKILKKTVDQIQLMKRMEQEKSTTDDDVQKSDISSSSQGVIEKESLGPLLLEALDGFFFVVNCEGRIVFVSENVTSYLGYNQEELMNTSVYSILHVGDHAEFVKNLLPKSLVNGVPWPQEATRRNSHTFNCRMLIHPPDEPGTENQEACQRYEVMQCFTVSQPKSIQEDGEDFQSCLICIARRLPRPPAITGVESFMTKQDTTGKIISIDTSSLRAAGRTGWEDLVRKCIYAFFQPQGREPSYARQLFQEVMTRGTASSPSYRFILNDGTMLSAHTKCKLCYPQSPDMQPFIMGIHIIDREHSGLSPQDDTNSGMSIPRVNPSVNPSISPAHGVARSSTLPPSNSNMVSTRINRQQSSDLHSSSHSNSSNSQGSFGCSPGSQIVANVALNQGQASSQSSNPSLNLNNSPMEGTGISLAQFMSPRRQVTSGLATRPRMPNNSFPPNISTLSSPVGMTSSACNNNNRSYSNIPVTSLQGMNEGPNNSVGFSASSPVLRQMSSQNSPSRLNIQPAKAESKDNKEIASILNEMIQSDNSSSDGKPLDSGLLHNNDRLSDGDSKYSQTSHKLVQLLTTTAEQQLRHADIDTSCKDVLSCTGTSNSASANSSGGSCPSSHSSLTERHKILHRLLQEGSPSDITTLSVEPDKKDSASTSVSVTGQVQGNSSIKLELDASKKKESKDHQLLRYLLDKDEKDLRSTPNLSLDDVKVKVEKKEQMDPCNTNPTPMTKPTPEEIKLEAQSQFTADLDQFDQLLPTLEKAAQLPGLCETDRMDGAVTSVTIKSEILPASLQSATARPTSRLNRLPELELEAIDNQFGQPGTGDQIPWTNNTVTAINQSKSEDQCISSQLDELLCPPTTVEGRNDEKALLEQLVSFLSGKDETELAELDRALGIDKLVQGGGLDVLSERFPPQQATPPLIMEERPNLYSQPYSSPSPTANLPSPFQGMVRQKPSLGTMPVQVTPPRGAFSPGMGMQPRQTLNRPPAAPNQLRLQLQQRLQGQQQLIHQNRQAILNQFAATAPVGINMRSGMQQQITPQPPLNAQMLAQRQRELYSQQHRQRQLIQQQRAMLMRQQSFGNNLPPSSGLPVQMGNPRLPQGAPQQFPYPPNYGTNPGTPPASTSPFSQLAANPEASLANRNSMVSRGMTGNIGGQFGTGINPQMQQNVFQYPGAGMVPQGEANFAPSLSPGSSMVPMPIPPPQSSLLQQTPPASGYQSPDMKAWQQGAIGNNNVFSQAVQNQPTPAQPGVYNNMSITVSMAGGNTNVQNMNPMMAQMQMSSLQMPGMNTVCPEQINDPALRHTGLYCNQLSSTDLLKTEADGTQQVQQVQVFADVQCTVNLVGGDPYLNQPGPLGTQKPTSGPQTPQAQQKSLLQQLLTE
Sequence of Protein-arginine deiminase type-4 (Homo sapiens) (Q9UM07 whole entry, looked up): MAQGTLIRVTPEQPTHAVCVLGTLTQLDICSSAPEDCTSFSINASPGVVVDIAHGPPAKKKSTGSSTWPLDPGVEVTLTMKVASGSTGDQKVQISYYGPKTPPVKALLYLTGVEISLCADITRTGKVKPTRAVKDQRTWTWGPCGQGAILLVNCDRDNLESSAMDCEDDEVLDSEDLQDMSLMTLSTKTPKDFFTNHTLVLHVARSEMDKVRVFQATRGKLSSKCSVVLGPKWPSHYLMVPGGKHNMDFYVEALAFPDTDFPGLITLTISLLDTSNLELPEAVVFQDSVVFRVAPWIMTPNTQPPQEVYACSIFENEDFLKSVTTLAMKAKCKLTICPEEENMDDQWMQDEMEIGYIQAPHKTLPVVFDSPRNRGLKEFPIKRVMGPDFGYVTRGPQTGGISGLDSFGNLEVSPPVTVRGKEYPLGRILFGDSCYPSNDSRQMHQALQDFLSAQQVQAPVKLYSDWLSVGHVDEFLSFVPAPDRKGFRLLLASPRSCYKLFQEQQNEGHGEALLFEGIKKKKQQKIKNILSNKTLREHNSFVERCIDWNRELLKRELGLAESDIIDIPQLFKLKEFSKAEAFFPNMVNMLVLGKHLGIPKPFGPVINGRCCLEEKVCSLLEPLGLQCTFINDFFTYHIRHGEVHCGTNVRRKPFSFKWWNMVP
Sequence of Lytic switch protein BZLF1 (Epstein-Barr virus (strain B95-8)) (P03206 whole entry, looked up): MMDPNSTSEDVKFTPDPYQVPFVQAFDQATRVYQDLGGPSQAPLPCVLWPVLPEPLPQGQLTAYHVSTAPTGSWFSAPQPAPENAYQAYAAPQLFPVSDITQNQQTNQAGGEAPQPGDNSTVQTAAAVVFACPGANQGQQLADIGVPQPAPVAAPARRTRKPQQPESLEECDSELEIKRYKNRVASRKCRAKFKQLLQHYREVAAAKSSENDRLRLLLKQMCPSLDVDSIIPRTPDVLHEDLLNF

Turning to `Cc1ccc(NC(=O)c2cc(-c3ccc(C)o3)nc3ccccc23)nc1`, the inhibition in assay [1] was 12.4%; in assay [2], 41.7% (active).

For the compound `CN1C(=O)/C(=C/c2ccco2)SC1=Nc1cccc(C(=O)O)c1`, the inhibition in [1] is 93% (active); in [2], 125% (active); in assay [3], -7.94%; in assay [4], 0.8%.

For the compound `Cn1c2ccccc2c(=O)c2c(=O)n(Cc3ccco3)c(COc3ccccc3)nc21`, the inhibition in assay [1] is 38.4% (active); in assay [2] it was 60.8% (active).

In the case of `COCCN(CCOC)c1nc(N)c2c(N)nc3c(c2c1C#N)CC(=O)N3Cc1ccc(Cl)cc1`, the inhibition in [1] is 9.48%; in [2] it was 4.93%.

`CCCN1CC=C2C(C#N)=C(N)C(C#N)(C#N)C(c3cc(OC)ccc3OC)C2C1` (centres undefined): the results for the inhibition in assay [1] and in assay [2] were 35.6% (active) and 35.4%, respectively.

`COC(=O)c1sc(NC(=S)NC(=O)c2ccc(C)cc2)nc1C`: the figures for the inhibition in [1] and in assay [2] were 12.1% and 19.3%, respectively.

Take `O=c1[nH]c2ccccc2n2c(-c3ccccc3)nnc12`: the inhibition in [1] was 36.7% (active); in assay [2], 34.5%; in assay [5] it was 23.1%.

Take `Fc1ccc(CNc2nc3ccccc3n3nnnc23)cc1`: the figures for the inhibition in assay [1] and in assay [2] were 36.6% (active) and 41.3% (active), respectively.

Regarding `O=S(=O)([N-]c1nc2ccccc2nc1-[n+]1ccc(Cc2ccccc2)cc1)c1ccc(Br)s1`, the inhibition in assay [1] was 33.4% (active); in assay [2] it was 33.7%.

Take `Cc1nnc(NC(=O)/C=C/c2ccco2)s1`: the inhibition is 11.6% in assay [1] and 16.8% in [2].

Take `N/C(=N\OC(=O)CCc1ccccc1)c1ccc(Cl)cc1`: the values for the inhibition in [1] and in assay [2] were 1.43% and -0.05%, respectively.

For the compound `O=C(C[n+]1cc(Br)cc2ccccc21)c1ccc(F)cc1`, the inhibition in assay [1] was 23%; in [2], 22.2%.

As for `Oc1ccc2ccccc2c1N=Nc1nccs1`, the inhibition is -28.4% in assay [1]; -52.8% in assay [2]; 24.3% in assay [5]; 52.2% (active) in assay [6]; 45.8% (active) in assay [7]; 46.5% (active) in assay [8]. In addition, the inhibition in assay [9] was 29.6%; in [10], 55.1% (active); in assay [11], 64.9% (active).

With `CC/C(C)=N/Nc1nc2sc3c(c2c(=O)[nH]1)CC(C)(C)OC3`, the inhibition is 34.7% (active) in assay [1] and 53.8% (active) in [2].

In the case of `COC(=O)c1cc(OCC(=O)NC2CCCc3ccccc32)cc(C(=O)OC)c1` (centres undefined), the figures for the inhibition in assay [1] and in [2] were 16.3% and 28.4%, respectively.

As for `CN(C)c1ccc(Nc2c3c4c(cccc4n(C)c2=O)C(=O)c2ccccc2-3)cc1`, the values for the inhibition in assay [1] and in assay [2] were 80.1% (active) and 91.2% (active), respectively.

On to `COCCn1c(N)c(NCc2ccccc2)c(=O)[nH]c1=O`, for which the inhibition in assay [1] is 37.1% (active); in assay [2] it was 62.8% (active).

Turning to `COc1ccc2[nH]c(C)c(CCN(Cc3cccs3)C(=S)Nc3ccccc3OC)c2c1`, the inhibition is 14.6% in assay [1] and 12.4% in [2].

With `O=C(COC(=O)Cn1cnc2ccccc21)Nc1cccc2c1C(=O)c1ccccc1C2=O`, the inhibition in [1] is 88.4% (active); in assay [2] it was 73.3% (active).

Turning to `Brc1ccc(C2=CC(c3ccco3)n3ncnc3N2)cc1` (centres undefined), the inhibition in assay [1] was 52.9% (active); in assay [2], 75.9% (active).

For `O=C(O)c1ccccc1N=N/C(=N/Nc1cc(S(=O)(=O)O)ccc1O)c1ccccc1`, the inhibition was 29.1% in [1] and 69.6% (active) in assay [2].

On to `Cc1ccc(C(=O)O)cc1-c1ccc(/C=C2\SC(=O)N(CC(=O)Nc3ccc4c(c3)OCO4)C2=O)o1`, for which the inhibition in assay [1] was 18.5%; in assay [2] it was 60.8% (active).

With `COC/C=C/C1=CC2=CC(=O)C(C)(OC(=O)CCC(=O)OC)C(=O)C2=CO1` (centres undefined), the inhibition in assay [1] was 43.5% (active); in assay [2], 59.1% (active).

With `C=CCNc1nnc(SCC(=O)N2CCCCC2)c2ccccc12`, the inhibition is 55.6% (active) in assay [1] and 67.8% (active) in assay [2].

Consider `CCOC(=O)c1cc2n(c1N)-c1ccccc1C2=O`, for which the inhibition was 91.1% (active) in assay [1] and 106% (active) in assay [2].

`CCCn1c(O)c(CN2CCCC(C)C2)c(C)c(C#N)c1=O` (centres undefined): the inhibition is 36.2% (active) in assay [1] and 39.3% in [2].

`CN1c2ccc(C=O)c3c(C=O)ccc(c23)N(C)C1(C)C`: the inhibition is 126% (active) in assay [1]; 151% (active) in assay [2]; 63.5% (active) in [5]; 18.5% (active) in [12]; 46.9% (active) in assay [6]; 27.9% in assay [7]. The inhibition in assay [8] was 9.96%; in assay [9], 13.7%; in assay [10] it was 16.3%; in assay [13], 15.3%; in assay [14], 10.7%; in assay [11], 20.4%.
